Screening results deposited in PubChem by SRMLSC.
The list is not random: actives were taken first. Their share in the collection is about 6.5%.
Spn MK inh = S. pneumoniae mevalonate kinase inhibition; AID 555; hit rate 0.48% among 65,000; purified MK, PK/LDH-coupled NADH absorbance 340 nm; inhibition, % at 10 µM;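 active = ranked among the strongest by inhibition in the single 10 µM screen, a fixed top-ranked set picked for dose follow-up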
Fluor 339 460 = intrinsic fluorescence of library compounds, ex339/em460 – biochemical, MLSMR library, data from DPM-DC assay, artefact control, profiling panel; compound autofluorescence, ex339/em460 nm, NADH buffer; stronger effect = higher value; 1 = no-compound wells, NADH background; fluorescence fold increase at 10 µM; AID 709; hit rate 5.5% among 65,000;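 active = at 10 µM, mean starting fluorescence two-fold or more over control wells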;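 note: signal is the first read of a kinetic run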
Spn DPM-DC inh = inhibitors of Streptococcus pneumoniae diphosphomevalonate decarboxylase | purified DPM-DC, PK/LDH coupled NADH fluorescence | calls only at 10 µM | hit rate 0.49% among 65,000 | AID 556;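 active = the 320 compounds with the highest percent inhibition in the single-dose primary screen, excluding strongly autofluorescent ones, cut at about 32% in these data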;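 note: kinetic rate of NADH fluorescence loss reporting ADP formed by the decarboxylase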
Abs 340nm = compound absorbs light at 340 nm; compound absorbance at 340 nm, fold over control; fold change at 10 µM; 65,000 tested, under 10 active; AID 708;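 active = at 10 µM dose, initial 340 nm absorbance at least 2 fold that of control wells; inactive = change under 2 fold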;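 note: initial absorbance extrapolated from kinetic A340 decline of NADH oxidation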
NADH coupling = inhibitors of enzymes used to reach an NAD/NADH endpoint | coupled PK/LDH NADH assays, four targets | IC50, µM (doses to about 10 µM), inactives show at the top dose inhibition | hit rate 0.02% among 65,000 | AID 774;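 active = single-dose screening hits from any of four coupled enzyme assays that gave an IC50 when retested across doses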;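 note: the DPM-DC format reads NADH fluorescence rather than 340 nm absorbance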
Spn PMK inh = blocks S. pneumoniae phosphomevalonate kinase. purified PMK, PK/LDH-coupled NADH absorbance 340 nm. hit rate 0.49% among 65,000. inhibition, % at 10 µM;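 active = top-ranked compounds by inhibition in the single 10 µM screen, taking a fixed number of the strongest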;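 note: 0% = full reaction with DMSO carrier and 100% = background rate without enzyme reaction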
* = called active by the depositor.

What do the screens show for `O=c1oc2cc(O)ccc2c2oc3cc(O)ccc3c12`?
Spn MK inh: 5.0; Fluor 339 460: 2.43*; Abs 340nm: 1.01; NADH coupling: 5.0%; Spn PMK inh: 8.0

What do the screens show for `CCN(CCNC(=O)CN1CCN(Cc2ccc(Cl)cc2)C1=O)c1ccccc1`?
Spn MK inh: 6.0; Fluor 339 460: 1.08; Spn DPM-DC inh: inactive; Abs 340nm: 1.03; NADH coupling: 6.0%; Spn PMK inh: 12.0

What do the screens show for `CC(=O)c1cccc(S(=O)(=O)N(CCCO)Cc2cc3ccc(C)cc3[nH]c2=O)c1`?
Spn MK inh: 7.0; Fluor 339 460: 1.07; Spn DPM-DC inh: inactive; Abs 340nm: 1.1; NADH coupling: 5.0%; Spn PMK inh: 6.0

How did COc1cc(C2C(C(=O)N3CCOCC3)=C(C)NC3=C2C(=O)CCC3)ccc1OC(C)=O (stereo not drawn) do in these assays?
Spn MK inh: 3.0; Fluor 339 460: 3.69*; Abs 340nm: 1.1; NADH coupling: 10.0%; Spn PMK inh: 16.0

How did O=S1(=O)N=C2CCCCCN2C(c2ccncc2)N1 (stereo not drawn) do in these assays?
Spn MK inh: 5.0; Fluor 339 460: 1.02; Spn DPM-DC inh: inactive; Abs 340nm: 0.99; NADH coupling: 4.0%; Spn PMK inh: 8.0

Results for Cc1cccn2c(=O)c3cc(C(=O)NC4CCS(=O)(=O)C4)sc3nc12 (stereo not drawn) ?
Spn MK inh: 3.0; Fluor 339 460: 2.12*; Abs 340nm: 1.09; NADH coupling: 6.0%; Spn PMK inh: 9.0

How did COc1cccc(C(=O)OCc2ccccc2C#N)c1O do in these assays?
Spn MK inh: 0.0; Fluor 339 460: 1.11; Spn DPM-DC inh: inactive; Abs 340nm: 1.04; NADH coupling: 0.0%; Spn PMK inh: 0.0

How did Cc1nc(SC2C=CS(=O)(=O)C2)n[nH]1 (stereo not drawn) do in these assays?
Spn MK inh: 0.0; Fluor 339 460: 1.01; Spn DPM-DC inh: inactive; Abs 340nm: 0.96; NADH coupling: 4.0%; Spn PMK inh: 11.0*

Results for CN(C(=O)c1ccncc1)c1nnc(-c2ccccn2)s1 ?
Spn MK inh: 0.0; Fluor 339 460: 3.07*; Spn DPM-DC inh: inactive; Abs 340nm: 1.02; NADH coupling: 15.0%; Spn PMK inh: 21.0

How did CC1CN(c2oc(-c3ccccc3Cl)nc2C#N)CC(C)O1 (stereo not drawn) do in these assays?
Spn MK inh: 6.0; Fluor 339 460: 1.76; Spn DPM-DC inh: inactive; Abs 340nm: 1.05; NADH coupling: 8.0%; Spn PMK inh: 2.0

What do the screens show for `COC(=O)c1[nH]c2ccc(C)cc2c1NC(=O)CN1CCC(C)CC1`?
Spn MK inh: 9.0; Fluor 339 460: 1.83; Spn DPM-DC inh: inactive; Abs 340nm: 0.99; NADH coupling: 4.0%; Spn PMK inh: 0.0

How did COC(=O)Nc1ccc(C)c2nsnc12 do in these assays?
Spn MK inh: 7.0; Fluor 339 460: 1.1; Spn DPM-DC inh: inactive; Abs 340nm: 1.01; NADH coupling: 5.0%; Spn PMK inh: 8.0

How did Cc1cc(C)cc(-n2cc3c(=O)n(C)c(=O)n(C)c3c2)c1 do in these assays?
Spn MK inh: 5.0; Fluor 339 460: 1.15; Spn DPM-DC inh: inactive; Abs 340nm: 1.04; NADH coupling: 6.0%; Spn PMK inh: 13.0

Results for O=C(NCc1cccs1)c1cnc2ccccn2c1=O ?
Spn MK inh: 0.0; Fluor 339 460: 2.02*; Spn DPM-DC inh: inactive; Abs 340nm: 1.14; NADH coupling: 3.0%; Spn PMK inh: 4.0

Results for CC1(C)N(O)CC(c2cccs2)=[N+]1[O-] ?
Spn MK inh: 0.0; Fluor 339 460: 1.09; Spn DPM-DC inh: inactive; Abs 340nm: 1.07; NADH coupling: 0.0%; Spn PMK inh: 0.0

What do the screens show for `COc1cc2c(C#N)c(N3CCOCC3)nc(N)c2c(N)n1`?
Spn MK inh: 0.0; Fluor 339 460: 3.36*; Abs 340nm: 1; NADH coupling: 2.0%; Spn PMK inh: 13.0

How did Cc1ccc(CCNC(=O)c2coc3nc4ccccc4nc23)cc1 do in these assays?
Spn MK inh: 1.0; Fluor 339 460: 2.28*; Spn DPM-DC inh: inactive; Abs 340nm: 1.03; NADH coupling: 4.0%; Spn PMK inh: 12.0

How did Brc1ccccc1-c1nnc2sc(-c3ccc4c(c3)OCCO4)nn12 do in these assays?
Spn MK inh: 6.0; Fluor 339 460: 2.03*; Spn DPM-DC inh: inactive; Abs 340nm: 1.05; NADH coupling: 7.0%; Spn PMK inh: 11.0

How did O=C(COC(=O)c1cc(S(=O)(=O)N2CCOCC2)cs1)c1ccccc1 do in these assays?
Spn MK inh: 0.0; Fluor 339 460: 1.07; Spn DPM-DC inh: inactive; Abs 340nm: 0.97; NADH coupling: 4.0%; Spn PMK inh: 5.0

Results for CCN1C(=O)c2ccc(-c3nc4ccccc4c(=O)o3)cc2C1=O ?
Spn MK inh: 5.0; Fluor 339 460: 2.17*; Abs 340nm: 1.07; NADH coupling: 5.0%; Spn PMK inh: 5.0

Results for Cc1nnc(NC(=O)C(C)Oc2ccc3c(C)cc(=O)oc3c2)s1 (stereo not drawn) ?
Spn MK inh: 1.0; Fluor 339 460: 1.5; Spn DPM-DC inh: inactive; Abs 340nm: 1.12; NADH coupling: 6.0%; Spn PMK inh: 10.0

What do the screens show for `Cc1sc2ncnc(-n3cnc4ccccc43)c2c1C`?
Spn MK inh: 9.0; Fluor 339 460: 2*; Spn DPM-DC inh: inactive; Abs 340nm: 1.02; NADH coupling: 6.0%; Spn PMK inh: 5.0

How did N#Cc1c(N)nc2c(c1-c1ccc3c(c1)OCO3)CCCCCC2 do in these assays?
Spn MK inh: 2.0; Fluor 339 460: 1.28; Spn DPM-DC inh: inactive; Abs 340nm: 1.08; NADH coupling: 2.0%; Spn PMK inh: 0.0

What do the screens show for `COc1cc(C(=O)Nc2cccc(-c3nc4ccccc4o3)c2C)cc(OC)c1OC`?
Spn MK inh: 5.0; Fluor 339 460: 1.19; Spn DPM-DC inh: inactive; Abs 340nm: 1.05; NADH coupling: 5.0%; Spn PMK inh: 7.0

What do the screens show for `CC1Cc2nc(SCC(=O)OCc3ccccc3)n(C)c(=O)c2S1` (stereo not drawn)?
Spn MK inh: 0.0; Fluor 339 460: 1.07; Spn DPM-DC inh: inactive; Abs 340nm: 1.1; NADH coupling: 3.0%; Spn PMK inh: 9.0

Results for CCCc1cc2c(=O)c(-c3ccccn3)c(C)oc2cc1O ?
Spn MK inh: 0.0; Fluor 339 460: 2.1*; Abs 340nm: 1.13; NADH coupling: 5.0%; Spn PMK inh: 10.0

Results for Nc1c(C(=O)NCC2CCCO2)c2nc3ccccc3nc2n1-c1ccccc1 (stereo not drawn) ?
Spn MK inh: 0.0; Fluor 339 460: 4.93*; Abs 340nm: 1.06; NADH coupling: 8.0%; Spn PMK inh: 15.0

Results for C/C(O)=c1/ccc2cccc3nc(C)nc1c23 ?
Spn MK inh: 0.0; Fluor 339 460: 3.02*; Spn DPM-DC inh: inactive; Abs 340nm: 1.05; NADH coupling: 13.0%; Spn PMK inh: 14.0
